In ChEMBL document CHEMBL2218924, “A broad activity screen in support of a chemogenomic map for kinase signalling research and drug discovery” (Biochem J, 2013):

How the values were obtained:
[1] = biological target: ALK tyrosine kinase receptor (Homo sapiens) (UniProt Q9UM73); details: at 10 µM
[2] = biological target: T1, Activin receptor type-1B (Homo sapiens) (UniProt P36896); details: at 1 µM
T1 sequence (whole entry): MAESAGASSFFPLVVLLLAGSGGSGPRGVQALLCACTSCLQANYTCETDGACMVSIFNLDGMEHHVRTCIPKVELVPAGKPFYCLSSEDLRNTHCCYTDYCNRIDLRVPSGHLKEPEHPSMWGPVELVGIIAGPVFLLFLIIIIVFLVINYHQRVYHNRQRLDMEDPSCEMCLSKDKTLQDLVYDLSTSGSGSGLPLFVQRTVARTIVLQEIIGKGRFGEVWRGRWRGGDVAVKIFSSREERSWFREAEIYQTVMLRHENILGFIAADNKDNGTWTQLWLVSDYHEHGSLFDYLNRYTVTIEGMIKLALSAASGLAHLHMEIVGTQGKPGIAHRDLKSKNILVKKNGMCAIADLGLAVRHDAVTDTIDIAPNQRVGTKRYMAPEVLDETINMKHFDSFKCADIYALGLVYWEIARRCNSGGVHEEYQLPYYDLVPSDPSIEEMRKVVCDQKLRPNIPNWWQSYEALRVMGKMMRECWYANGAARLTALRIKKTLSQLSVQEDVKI

[3] = biological target: T1, Activin receptor type-1B (Homo sapiens); details: at 10 µM
[4] = biological target: T2, AMP-activated protein kinase (AMPK) alpha-1/beta-1/gamma-1 (Homo sapiens) (UniProt P54619+Q9Y478+Q13131); details: at 1 µM
T2 sequence (P54619 whole entry): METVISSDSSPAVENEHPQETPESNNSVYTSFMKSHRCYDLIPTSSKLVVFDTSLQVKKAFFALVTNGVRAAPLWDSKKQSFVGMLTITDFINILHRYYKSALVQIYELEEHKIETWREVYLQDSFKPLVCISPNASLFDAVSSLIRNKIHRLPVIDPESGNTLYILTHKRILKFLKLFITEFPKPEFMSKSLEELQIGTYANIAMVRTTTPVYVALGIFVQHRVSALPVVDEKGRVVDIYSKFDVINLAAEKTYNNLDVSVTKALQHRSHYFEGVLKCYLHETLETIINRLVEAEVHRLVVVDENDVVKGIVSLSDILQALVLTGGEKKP
T2 sequence (Q13131 whole entry partner): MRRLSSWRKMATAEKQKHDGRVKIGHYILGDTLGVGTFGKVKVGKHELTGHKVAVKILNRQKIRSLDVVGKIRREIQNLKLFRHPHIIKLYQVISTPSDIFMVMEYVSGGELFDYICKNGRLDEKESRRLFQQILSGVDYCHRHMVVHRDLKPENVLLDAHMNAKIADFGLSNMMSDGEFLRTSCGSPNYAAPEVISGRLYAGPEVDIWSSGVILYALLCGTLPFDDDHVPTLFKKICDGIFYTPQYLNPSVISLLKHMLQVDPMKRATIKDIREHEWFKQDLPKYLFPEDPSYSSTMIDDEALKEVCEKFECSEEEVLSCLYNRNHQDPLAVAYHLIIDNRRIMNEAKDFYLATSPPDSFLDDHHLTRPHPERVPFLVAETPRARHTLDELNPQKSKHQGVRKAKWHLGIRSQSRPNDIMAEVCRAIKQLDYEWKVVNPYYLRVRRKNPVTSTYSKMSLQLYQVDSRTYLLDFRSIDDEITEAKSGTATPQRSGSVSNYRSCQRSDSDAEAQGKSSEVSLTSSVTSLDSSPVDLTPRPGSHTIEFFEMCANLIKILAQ
T2 sequence (Q9Y478 2-270 partner limits assumed): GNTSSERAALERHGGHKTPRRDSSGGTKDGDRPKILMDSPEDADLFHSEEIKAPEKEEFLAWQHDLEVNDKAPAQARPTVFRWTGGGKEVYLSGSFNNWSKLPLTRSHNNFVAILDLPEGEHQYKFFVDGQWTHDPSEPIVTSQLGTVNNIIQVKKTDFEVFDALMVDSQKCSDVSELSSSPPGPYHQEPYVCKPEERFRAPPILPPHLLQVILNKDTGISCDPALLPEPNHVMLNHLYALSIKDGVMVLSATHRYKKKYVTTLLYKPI

[5] = biological target: T2, AMP-activated protein kinase (AMPK) alpha-1/beta-1/gamma-1 (Homo sapiens); details: at 10 µM
[6] = biological target: T3, AMP-activated protein kinase, AMPK (Homo sapiens) (UniProt P54646+O43741+P54619+Q9UGJ0+Q9Y478+Q13131+Q9UGI9); details: at 1 µM
[7] = biological target: T3, AMP-activated protein kinase, AMPK (Homo sapiens); details: at 10 µM
[8] = biological target: T4, NUAK family SNF1-like kinase 1 (Homo sapiens) (UniProt O60285); details: at 10 µM
T4 sequence (whole entry): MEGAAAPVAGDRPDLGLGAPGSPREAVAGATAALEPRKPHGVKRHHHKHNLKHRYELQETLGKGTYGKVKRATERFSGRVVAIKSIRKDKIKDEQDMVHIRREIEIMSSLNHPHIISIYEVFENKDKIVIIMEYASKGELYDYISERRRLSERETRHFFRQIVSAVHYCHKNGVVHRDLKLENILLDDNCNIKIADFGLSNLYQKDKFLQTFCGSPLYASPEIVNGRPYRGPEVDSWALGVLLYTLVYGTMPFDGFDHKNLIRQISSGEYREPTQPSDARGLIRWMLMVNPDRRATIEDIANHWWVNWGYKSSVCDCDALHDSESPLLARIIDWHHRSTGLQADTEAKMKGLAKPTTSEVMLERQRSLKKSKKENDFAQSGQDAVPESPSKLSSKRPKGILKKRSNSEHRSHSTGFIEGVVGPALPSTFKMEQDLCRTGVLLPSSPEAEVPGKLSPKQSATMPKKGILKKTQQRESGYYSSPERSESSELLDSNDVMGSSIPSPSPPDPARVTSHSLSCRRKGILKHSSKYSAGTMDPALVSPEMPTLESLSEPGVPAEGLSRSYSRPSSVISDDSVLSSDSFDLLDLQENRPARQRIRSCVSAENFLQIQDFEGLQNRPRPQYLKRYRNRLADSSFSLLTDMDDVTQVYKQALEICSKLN

[9] = biological target: T5, Mitogen-activated protein kinase kinase kinase 5 (Homo sapiens) (UniProt Q99683); details: at 1 µM
T5 sequence (whole entry): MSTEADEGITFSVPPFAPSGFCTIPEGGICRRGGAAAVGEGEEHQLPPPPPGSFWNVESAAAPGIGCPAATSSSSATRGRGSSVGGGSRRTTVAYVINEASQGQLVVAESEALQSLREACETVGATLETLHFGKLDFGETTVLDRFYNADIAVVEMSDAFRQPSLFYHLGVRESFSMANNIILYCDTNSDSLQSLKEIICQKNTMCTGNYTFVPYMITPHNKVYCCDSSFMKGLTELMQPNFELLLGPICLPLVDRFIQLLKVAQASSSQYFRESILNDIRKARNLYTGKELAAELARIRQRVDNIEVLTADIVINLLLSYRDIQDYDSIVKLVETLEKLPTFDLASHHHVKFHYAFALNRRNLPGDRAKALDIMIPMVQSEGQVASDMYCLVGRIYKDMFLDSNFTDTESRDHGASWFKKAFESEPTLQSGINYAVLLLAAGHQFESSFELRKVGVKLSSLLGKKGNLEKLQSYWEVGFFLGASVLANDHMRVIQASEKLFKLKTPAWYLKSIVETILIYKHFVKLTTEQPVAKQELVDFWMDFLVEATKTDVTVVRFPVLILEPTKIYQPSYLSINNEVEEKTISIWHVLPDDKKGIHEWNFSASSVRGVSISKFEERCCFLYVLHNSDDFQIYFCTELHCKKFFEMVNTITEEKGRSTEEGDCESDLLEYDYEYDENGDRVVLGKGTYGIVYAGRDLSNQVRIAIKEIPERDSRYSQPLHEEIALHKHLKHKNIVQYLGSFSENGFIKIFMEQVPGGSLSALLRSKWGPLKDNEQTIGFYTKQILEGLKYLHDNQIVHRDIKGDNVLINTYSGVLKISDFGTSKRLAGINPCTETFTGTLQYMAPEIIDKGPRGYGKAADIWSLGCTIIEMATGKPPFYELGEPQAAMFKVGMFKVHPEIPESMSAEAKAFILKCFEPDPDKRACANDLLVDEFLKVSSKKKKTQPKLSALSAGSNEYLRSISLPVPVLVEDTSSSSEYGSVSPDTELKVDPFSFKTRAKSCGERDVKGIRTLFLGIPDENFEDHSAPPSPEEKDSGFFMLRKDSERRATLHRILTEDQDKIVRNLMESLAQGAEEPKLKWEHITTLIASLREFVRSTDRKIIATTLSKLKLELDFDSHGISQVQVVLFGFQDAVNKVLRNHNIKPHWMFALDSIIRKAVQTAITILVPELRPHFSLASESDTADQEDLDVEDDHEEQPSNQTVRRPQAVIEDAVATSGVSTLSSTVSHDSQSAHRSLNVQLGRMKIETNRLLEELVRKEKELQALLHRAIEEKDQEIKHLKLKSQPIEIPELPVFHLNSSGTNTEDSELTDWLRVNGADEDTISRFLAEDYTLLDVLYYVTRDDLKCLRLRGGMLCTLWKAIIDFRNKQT

[10] = biological target: T6, 3-phosphoinositide-dependent protein kinase 1 (Homo sapiens) (UniProt O15530); details: at 1 µM
T6 sequence (whole entry): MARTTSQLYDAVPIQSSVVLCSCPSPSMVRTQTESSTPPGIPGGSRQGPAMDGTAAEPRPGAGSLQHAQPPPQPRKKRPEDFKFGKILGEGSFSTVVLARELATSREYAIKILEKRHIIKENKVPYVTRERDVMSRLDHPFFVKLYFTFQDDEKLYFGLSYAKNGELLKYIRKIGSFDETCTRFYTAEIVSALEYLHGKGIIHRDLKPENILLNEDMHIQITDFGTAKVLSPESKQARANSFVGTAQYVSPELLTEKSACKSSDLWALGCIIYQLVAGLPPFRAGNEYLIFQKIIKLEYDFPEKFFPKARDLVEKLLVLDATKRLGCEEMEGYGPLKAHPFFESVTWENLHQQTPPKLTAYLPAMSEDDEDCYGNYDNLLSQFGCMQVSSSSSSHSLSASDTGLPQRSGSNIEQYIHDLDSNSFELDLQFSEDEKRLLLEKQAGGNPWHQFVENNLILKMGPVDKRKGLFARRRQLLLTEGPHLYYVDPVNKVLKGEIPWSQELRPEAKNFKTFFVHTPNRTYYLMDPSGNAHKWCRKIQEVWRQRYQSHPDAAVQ

[11] = biological target: T6, 3-phosphoinositide-dependent protein kinase 1 (Homo sapiens); details: at 10 µM
[12] = biological target: cAMP-dependent protein kinase catalytic subunit alpha (Homo sapiens) (UniProt P17612); details: at 1 µM
[13] = biological target: cAMP-dependent protein kinase catalytic subunit alpha (Homo sapiens) (UniProt P17612); details: at 10 µM
[14] = biological target: RAC-gamma serine/threonine-protein kinase (Homo sapiens) (UniProt Q9Y243); details: at 1 µM
RAC-gamma serine/threonine-protein kinase (Homo sapiens), sequence (Q9Y243 whole entry): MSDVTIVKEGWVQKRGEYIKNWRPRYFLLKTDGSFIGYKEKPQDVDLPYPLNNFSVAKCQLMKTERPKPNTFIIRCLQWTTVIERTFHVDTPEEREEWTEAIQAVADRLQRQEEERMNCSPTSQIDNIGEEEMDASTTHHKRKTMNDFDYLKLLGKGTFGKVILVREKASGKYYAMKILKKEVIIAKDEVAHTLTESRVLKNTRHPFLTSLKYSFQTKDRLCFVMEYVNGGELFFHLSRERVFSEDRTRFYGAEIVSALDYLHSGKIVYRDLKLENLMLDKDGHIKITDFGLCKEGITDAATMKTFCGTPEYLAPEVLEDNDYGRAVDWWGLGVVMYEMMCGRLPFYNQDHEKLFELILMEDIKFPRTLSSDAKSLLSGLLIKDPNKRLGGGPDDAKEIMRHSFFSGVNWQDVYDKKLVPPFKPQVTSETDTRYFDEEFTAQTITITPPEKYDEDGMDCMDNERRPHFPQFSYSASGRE

[15] = biological target: RAC-gamma serine/threonine-protein kinase (Homo sapiens) (UniProt Q9Y243); details: at 10 µM
[16] = biological target: T4, NUAK family SNF1-like kinase 1 (Homo sapiens); details: at 1 µM
[17] = biological target: Platelet-derived growth factor receptor alpha (Homo sapiens) (UniProt P16234); details: at 1 µM
[18] = biological target: Platelet-derived growth factor receptor alpha (Homo sapiens) (UniProt P16234); details: at 10 µM
[19] = biological target: Platelet-derived growth factor receptor beta (Homo sapiens) (UniProt P09619); details: at 10 µM
Platelet-derived growth factor receptor beta (Homo sapiens), sequence (P09619 whole entry): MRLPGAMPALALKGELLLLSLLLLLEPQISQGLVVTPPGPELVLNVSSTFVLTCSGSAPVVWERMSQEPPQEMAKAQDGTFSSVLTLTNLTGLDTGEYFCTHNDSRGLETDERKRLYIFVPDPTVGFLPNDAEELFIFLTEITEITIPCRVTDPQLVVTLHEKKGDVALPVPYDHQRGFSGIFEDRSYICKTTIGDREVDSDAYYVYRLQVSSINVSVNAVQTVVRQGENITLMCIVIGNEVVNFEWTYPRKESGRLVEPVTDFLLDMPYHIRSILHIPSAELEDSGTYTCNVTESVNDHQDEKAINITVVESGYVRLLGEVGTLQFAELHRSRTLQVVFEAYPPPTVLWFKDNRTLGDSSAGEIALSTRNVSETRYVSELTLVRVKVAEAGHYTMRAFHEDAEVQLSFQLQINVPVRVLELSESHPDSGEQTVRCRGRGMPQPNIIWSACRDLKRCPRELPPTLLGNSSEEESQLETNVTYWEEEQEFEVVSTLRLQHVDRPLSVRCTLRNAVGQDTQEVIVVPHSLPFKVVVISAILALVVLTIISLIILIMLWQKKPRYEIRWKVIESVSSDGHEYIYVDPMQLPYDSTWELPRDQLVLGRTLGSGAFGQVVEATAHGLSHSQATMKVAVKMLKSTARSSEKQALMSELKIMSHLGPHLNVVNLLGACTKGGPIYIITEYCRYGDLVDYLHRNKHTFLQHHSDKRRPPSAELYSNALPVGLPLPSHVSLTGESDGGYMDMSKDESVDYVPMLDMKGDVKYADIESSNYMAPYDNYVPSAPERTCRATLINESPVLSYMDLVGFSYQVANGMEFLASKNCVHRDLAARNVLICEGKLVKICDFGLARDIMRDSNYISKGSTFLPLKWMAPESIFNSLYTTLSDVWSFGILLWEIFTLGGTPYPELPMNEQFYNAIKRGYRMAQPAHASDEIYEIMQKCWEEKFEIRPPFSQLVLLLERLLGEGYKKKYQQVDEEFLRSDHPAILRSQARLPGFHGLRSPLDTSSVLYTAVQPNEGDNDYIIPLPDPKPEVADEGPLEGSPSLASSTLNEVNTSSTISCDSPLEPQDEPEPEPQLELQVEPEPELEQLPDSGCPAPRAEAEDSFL

[20] = biological target: Platelet-derived growth factor receptor beta (Homo sapiens) (UniProt P09619); details: at 1 µM

ALK tyrosine kinase receptor (Homo sapiens), sequence (Q9UM73 19-1620 limits assumed): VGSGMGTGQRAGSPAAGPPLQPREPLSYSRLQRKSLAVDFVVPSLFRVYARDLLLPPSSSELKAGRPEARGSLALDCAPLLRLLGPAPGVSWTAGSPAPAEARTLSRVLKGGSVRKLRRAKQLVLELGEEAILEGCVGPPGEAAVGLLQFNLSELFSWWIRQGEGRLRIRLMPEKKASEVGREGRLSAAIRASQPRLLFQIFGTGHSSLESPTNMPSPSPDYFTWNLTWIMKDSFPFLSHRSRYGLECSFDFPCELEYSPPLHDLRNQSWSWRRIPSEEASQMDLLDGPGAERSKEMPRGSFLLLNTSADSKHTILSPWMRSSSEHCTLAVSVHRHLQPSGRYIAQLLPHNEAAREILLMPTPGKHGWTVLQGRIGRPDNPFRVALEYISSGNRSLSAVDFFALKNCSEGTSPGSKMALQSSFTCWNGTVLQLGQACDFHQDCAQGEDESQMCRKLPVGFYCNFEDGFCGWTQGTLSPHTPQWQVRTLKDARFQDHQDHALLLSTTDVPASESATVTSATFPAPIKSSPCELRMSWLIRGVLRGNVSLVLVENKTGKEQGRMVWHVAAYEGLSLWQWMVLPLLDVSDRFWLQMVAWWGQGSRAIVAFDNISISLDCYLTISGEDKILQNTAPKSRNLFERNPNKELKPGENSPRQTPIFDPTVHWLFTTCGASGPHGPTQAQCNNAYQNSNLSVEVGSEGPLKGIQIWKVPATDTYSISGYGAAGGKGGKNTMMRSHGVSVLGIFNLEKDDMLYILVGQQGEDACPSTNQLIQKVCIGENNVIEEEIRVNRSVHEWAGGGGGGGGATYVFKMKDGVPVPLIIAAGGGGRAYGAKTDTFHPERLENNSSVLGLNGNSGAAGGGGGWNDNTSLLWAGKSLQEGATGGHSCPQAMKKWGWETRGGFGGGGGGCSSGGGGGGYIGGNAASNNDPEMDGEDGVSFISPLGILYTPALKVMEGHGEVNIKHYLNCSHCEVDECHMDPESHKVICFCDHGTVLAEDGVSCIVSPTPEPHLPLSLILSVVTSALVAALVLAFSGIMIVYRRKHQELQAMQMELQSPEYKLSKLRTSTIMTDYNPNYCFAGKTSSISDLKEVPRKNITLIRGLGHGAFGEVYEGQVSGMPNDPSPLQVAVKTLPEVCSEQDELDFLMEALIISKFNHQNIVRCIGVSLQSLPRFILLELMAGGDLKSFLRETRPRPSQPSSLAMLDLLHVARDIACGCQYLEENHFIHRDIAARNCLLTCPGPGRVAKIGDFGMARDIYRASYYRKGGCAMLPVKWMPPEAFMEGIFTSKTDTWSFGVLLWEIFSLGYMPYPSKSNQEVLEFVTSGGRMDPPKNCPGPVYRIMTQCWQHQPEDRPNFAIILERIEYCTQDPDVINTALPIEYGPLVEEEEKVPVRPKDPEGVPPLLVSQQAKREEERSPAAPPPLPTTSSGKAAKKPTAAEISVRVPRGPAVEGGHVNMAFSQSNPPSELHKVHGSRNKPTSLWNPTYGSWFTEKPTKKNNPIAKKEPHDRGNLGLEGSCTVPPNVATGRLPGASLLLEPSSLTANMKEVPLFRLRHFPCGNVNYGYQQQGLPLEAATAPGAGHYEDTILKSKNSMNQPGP

SMILES	residual activity [1]	residual activity [2]	residual activity [3]	residual activity [4]	residual activity [5]	residual activity [6]	residual activity [7]	residual activity [8]	residual activity [9]	residual activity [10]	residual activity [11]	residual activity [12]	residual activity [13]	residual activity [14]	residual activity [15]	residual activity [16]	residual activity [17]	residual activity [18]	residual activity [19]	residual activity [20]
O=C1NC(=O)C(c2cn(CCCn3ccnc3)c3ccccc23)=C1Nc1ccccc1	65%	107%	103%	74%	32%	73%	25%	38%	82%	39%	8%	69%	43%	50%	15%	–	–	–	–	–
COc1ccc2c(c1)c(C1=C(c3c[nH]c4ccccc34)C(=O)NC1=O)cn2CCCN(C)C	64%	–	47%	52%	11%	38%	5%	10%	–	62%	14%	37%	17%	30%	9%	37%	106%	66%	63%	–
O=c1cc(N2CCOCC2)oc2c(-c3ccccc3)cccc12	53%	–	–	–	–	–	–	–	–	–	–	–	–	–	–	–	–	–	–	–
O=C1NC(=O)c2c1c1c3ccccc3[nH]c1n1cncc21	48%	97%	–	49%	34%	38%	29%	13%	99%	56%	39%	82%	88%	84%	64%	15%	96%	92%	92%	88%
COc1cc2ncnc(Nc3cccc(Cl)c3)c2cc1OC	107%	105%	101%	–	67%	–	74%	52%	103%	–	–	111%	101%	112%	–	–	104%	87%	103%	102%
O=C(O)/C=C/c1cc(Br)c(Br)c(Br)c1Br	87%	–	85%	101%	56%	94%	76%	94%	98%	107%	99%	96%	71%	105%	61%	102%	100%	103%	–	–
CC(C)(C)n1nc(Cc2cccc3ccccc23)c2c(N)ncnc21	49%	129%	60%	103%	72%	89%	74%	92%	111%	108%	117%	34%	8%	92%	44%	105%	116%	72%	71%	99%
N#Cc1c(NC(=O)c2cccc3ccccc23)sc2c1CCCC2	91%	87%	93%	86%	97%	98%	–	92%	88%	–	–	–	91%	–	81%	–	–	–	92%	–
O=C1C(Cl)=C(N2C(=O)CCC2=O)C(=O)c2ccccc21	58%	101%	121%	95%	91%	99%	101%	84%	89%	–	–	95%	84%	89%	87%	96%	–	–	93%	95%
O=C1NC(=O)C(c2cn(CCCO)c3ncccc23)=C1c1cnccn1	67%	83%	–	92%	75%	94%	80%	50%	78%	–	–	–	–	98%	89%	62%	–	–	96%	–
CN([C@@H](Cc1ccc(OS(=O)(=O)c2cccc3cnccc23)cc1)C(=O)N1CCN(c2ccccc2)CC1)S(=O)(=O)c1cccc2cnccc12	57%	–	86%	–	–	–	86%	–	115%	–	–	–	–	–	60%	–	–	–	98%	–
O=C(NC(NC(=S)Nc1ccc(F)c([N+](=O)[O-])c1)C(Cl)(Cl)Cl)C(c1ccccc1)c1ccccc1 (stereo unspecified)	97%	94%	103%	90%	71%	89%	77%	86%	–	103%	87%	–	–	98%	69%	–	–	–	96%	97%
O=C(c1cc2cc(O)ccc2[nH]1)c1cc2cc(O)ccc2[nH]1	58%	111%	–	16%	1%	13%	3%	20%	–	79%	23%	74%	–	–	–	65%	46%	6%	6%	35%
Fc1ccc(-c2nc3n(c2-c2ccncc2)CCS3)cc1	94%	100%	29%	–	–	–	–	90%	96%	–	–	94%	84%	–	–	–	–	–	128%	123%
